# Data reported in the supplement of paper PMC10037445.
# Over roughly 2,900 compounds, “NF-kB SEAP reporter activity, fold change vs agonist alone” has its median near 0.99; the highest 2% begin near 2.6. The full list was thinned out, with the highest values kept by preference.
# Key:
# [1] = system: RAW-Dual; assay: NF-kB SEAP reporter activity, fold change vs agonist alone; cytotoxicity flag (confluency mask): not cytotoxic; higher = enhanced NF-kB activity
# How it was run: (§1)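 RAW-Dual macrophages (50,000 cells/well in DMEM, 384-well plates) received 50 nL of library stock by pin tool, then a PRR agonist 1 h later, and were kept at 37 °C, 5% CO2. After 20 hours, supernatant was read for IRF by QuantiLuc luminescence and for NF-κB by QuantiBlue absorbance at 620 nm. Reporter activity is fold change over agonist-alone wells. Cytotoxic wells had IncuCyte confluency below 70% of agonist controls in both mask sets.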
# [2] = system: RAW-Dual; assay: NF-kB SEAP reporter activity, fold change vs agonist alone; higher = enhanced NF-kB activity; details: library stock concentration (final ~1000-fold dilution): 10 mM
# How it was run: as §1
# [3] = agonist: ODN 1826 (TLR9) 0.5 ug/mL
# [4] = agonist: Pam2CSK4 (TLR2/6) 0.1 ug/mL
# [5] = agonist: Pam3CSK4 (TLR2/1) 0.1 ug/mL
# [6] = cytotoxicity flag (confluency mask): not cytotoxic, agonist: Imiquimod (TLR7) […]
# [7] = cytotoxicity flag (confluency mask): not cytotoxic, agonist: MPLA (TLR4) […]
smiles,measurement,setting,value
COC1C(=O)C2(C)C(OC)CC3OCC3(OC(C)=O)C2C(OC(=O)c2ccccc2)C2(O)CC(OC(=O)C(O)C(NC(=O)OC(C)(C)C)c3ccccc3)C(C)=C1C2(C)C (stereo not given) (library stock concentration (final ~1000-fold dilution): 10 mM),NF-kB SEAP reporter activity,[1]; agonist: LPS (TLR4) 0.1 ug/mL,1.71
same,NF-kB SEAP reporter activity,[1]; [3],1.2
same,NF-kB SEAP reporter activity,[1]; [4],1.01
same,NF-kB SEAP reporter activity,[1]; [5],0.912
COC1C(=O)C2(C)C(OC)CC3OCC3(OC(C)=O)C2C(OC(=O)c2ccccc2)C2(O)CC(OC(=O)C(O)C(NC(=O)OC(C)(C)C)c3ccccc3)C(C)=C1C2(C)C (stereo not given),NF-kB SEAP reporter activity,[2]; [6],1.57
same,NF-kB SEAP reporter activity,[2]; [7],1.25
Cc1cccc(Nc2nc(-c3ccncc3)cs2)c1 (library stock concentration (final ~1000-fold dilution): 10 mM),NF-kB SEAP reporter activity,[1]; agonist: LPS (TLR4) 0.1 ug/mL,2.85
same,NF-kB SEAP reporter activity,[1]; [3],1.3
same,NF-kB SEAP reporter activity,[1]; [4],0.662
same,NF-kB SEAP reporter activity,[1]; [5],1
Oc1ccc(Nc2nc(-c3ccc(Cl)cc3)cs2)cc1,NF-kB SEAP reporter activity,[2]; [6],0.665
same,NF-kB SEAP reporter activity,[2]; [7],0.836
Cc1cccc(Nc2nc(-c3ccncc3)cs2)c1,NF-kB SEAP reporter activity,[2]; [6],1.89
same,NF-kB SEAP reporter activity,[2]; [7],2.08
O=C(NCc1cccc(O)c1)Nc1nc(-c2ccncc2)cs1,NF-kB SEAP reporter activity,[2]; [6],1.3
same,NF-kB SEAP reporter activity,[2]; [7],1.45
Oc1ccc(Nc2nc(-c3ccc(Cl)cc3)cs2)cc1 (library stock concentration (final ~1000-fold dilution): 10 mM),NF-kB SEAP reporter activity,[1]; agonist: LPS (TLR4) 0.1 ug/mL,0.311
same,NF-kB SEAP reporter activity,[1]; [3],0.27
same,NF-kB SEAP reporter activity,[1]; [4],0.227
same,NF-kB SEAP reporter activity,[1]; [5],0.157
O=C(NCc1cccc(O)c1)Nc1nc(-c2ccncc2)cs1 (library stock concentration (final ~1000-fold dilution): 10 mM),NF-kB SEAP reporter activity,[1]; agonist: LPS (TLR4) 0.1 ug/mL,1.01
same,NF-kB SEAP reporter activity,[1]; [3],1.21
same,NF-kB SEAP reporter activity,[1]; [4],1.24
same,NF-kB SEAP reporter activity,[1]; [5],1.88
CCCOc1ccc(S(=O)(=O)NCCC2CCCN2C)cc1-c1nc(=O)c2c([nH]1)c(CCC)nn2C (stereo not given) (library stock concentration (final ~1000-fold dilution): 10 mM),NF-kB SEAP reporter activity,[1]; agonist: LPS (TLR4) 0.1 ug/mL,1.02
same,NF-kB SEAP reporter activity,[1]; [3],0.517
same,NF-kB SEAP reporter activity,[1]; [4],0.99
same,NF-kB SEAP reporter activity,[1]; [5],1.14
CCCOc1ccc(S(=O)(=O)NCCC2CCCN2C)cc1-c1nc(=O)c2c([nH]1)c(CCC)nn2C (stereo not given),NF-kB SEAP reporter activity,[2]; [6],1.42
same,NF-kB SEAP reporter activity,[2]; [7],1.28
COc1cc(F)c(F)c(Nc2ccc(I)cc2F)c1NS(=O)(=O)C1(CC(O)CO)CC1 (stereo not given),NF-kB SEAP reporter activity,[2]; [6],0.885
same,NF-kB SEAP reporter activity,[2]; [7],0.968
COc1cc(F)c(F)c(Nc2ccc(I)cc2F)c1NS(=O)(=O)C1(CC(O)CO)CC1 (stereo not given) (library stock concentration (final ~1000-fold dilution): 10 mM),NF-kB SEAP reporter activity,[1]; agonist: LPS (TLR4) 0.1 ug/mL,1.01
same,NF-kB SEAP reporter activity,[1]; [3],0.915
same,NF-kB SEAP reporter activity,[1]; [4],0.342
same,NF-kB SEAP reporter activity,[1]; [5],0.427
Cl.Cl.Fc1ccc(C(c2ccc(F)cc2)N2CCN(C/C=C/c3ccccc3)CC2)cc1,NF-kB SEAP reporter activity,[2]; [6],1.99
same,NF-kB SEAP reporter activity,[2]; [7],1.65
Cl.Cl.Fc1ccc(C(c2ccc(F)cc2)N2CCN(C/C=C/c3ccccc3)CC2)cc1 (library stock concentration (final ~1000-fold dilution): 10 mM),NF-kB SEAP reporter activity,[1]; agonist: LPS (TLR4) 0.1 ug/mL,2.45
same,NF-kB SEAP reporter activity,[1]; [3],1.44
same,NF-kB SEAP reporter activity,[1]; [4],0.829
same,NF-kB SEAP reporter activity,[1]; [5],1.09
COC12C(COC(N)=O)C3=C(C(=O)C(C)=C(N)C3=O)N1CC1NC12 (stereo not given),NF-kB SEAP reporter activity,[2]; [6],1.82
same,NF-kB SEAP reporter activity,[2]; [7],1.79
COC12C(COC(N)=O)C3=C(C(=O)C(C)=C(N)C3=O)N1CC1NC12 (stereo not given) (library stock concentration (final ~1000-fold dilution): 10 mM),NF-kB SEAP reporter activity,[1]; agonist: LPS (TLR4) 0.1 ug/mL,2.79
same,NF-kB SEAP reporter activity,[1]; [3],2.71
same,NF-kB SEAP reporter activity,[1]; [4],1.89
same,NF-kB SEAP reporter activity,[1]; [5],3.31
CCN(CC)CCNC(=O)c1c(C)[nH]c(/C=C2/C(=O)Nc3ccc(-c4csc(-c5ccccc5)n4)cc32)c1C,NF-kB SEAP reporter activity,"[2]; cytotoxicity flag (confluency mask): cytotoxic (confluency <70% of control), agonist: Imiquimod (TLR7) […]",1.35
same,NF-kB SEAP reporter activity,"[2]; cytotoxicity flag (confluency mask): cytotoxic (confluency <70% of control), agonist: MPLA (TLR4) […]",1.55
